E coli Lon inh: inhibitors of E. coli Lon protease | inhibition, % at 7.94 µM | purified E. coli Lon protease, fluorescence polarization | actives 0.42% (n = 360,000); in the data active = inhibition above about 13%, passing the limit was not always enough;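 note: 0% = enzyme with probe and DMSO and 100% = no enzyme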
BCLXL inh: inhibitors of human Bcl-xL. inhibition, % at 10.9 µM. GST-Bcl-xL / FITC-Bim BH3 peptide fluorescence polarization. Q07817. actives 0.7% (n = 320,000);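 active = inhibition above the mean of all tested compounds plus 3 SD, cutoff set per campaign, cut at about 30% in these data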;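 note: 0% = DMSO wells and 100% = unlabeled Bim-BH3 peptide competitor; inhibitors lower millipolarization by displacing the labeled peptide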
EBV gp42 block: blocks Epstein-Barr virus glycoprotein 42 binding; actives 0.42% (n = 220,000); Fluorescence polarization binding assay, mP read-out; inhibition, % (tested at 21.74 µM); in the data active = inhibition above about 50%
Target sequence (Q1HVG2 whole entry, looked up): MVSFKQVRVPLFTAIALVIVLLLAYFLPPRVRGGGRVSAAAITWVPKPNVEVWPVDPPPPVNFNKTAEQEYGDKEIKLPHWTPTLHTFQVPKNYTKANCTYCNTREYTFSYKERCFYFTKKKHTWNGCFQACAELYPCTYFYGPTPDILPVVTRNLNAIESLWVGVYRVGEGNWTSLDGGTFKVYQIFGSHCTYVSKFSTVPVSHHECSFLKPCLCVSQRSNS
MCL1 BIM primary: disrupts human MCL1 binding to BIM-BH3 peptide; GST-MCL1 / FITC-Bim-BH3 fluorescence polarization; inhibition, % at 10.9 µM; actives 0.68% (n = 320,000);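 active = inhibition above the mean inhibition of all tested compounds plus 3 SD, set per campaign, cut at about 40% in these data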;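 note: 0% = DMSO wells and 100% = unlabeled Bim-BH3 peptide control; higher means more loss of mP so more displacement of Bim peptide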
Target sequence (Q07820 whole entry, looked up): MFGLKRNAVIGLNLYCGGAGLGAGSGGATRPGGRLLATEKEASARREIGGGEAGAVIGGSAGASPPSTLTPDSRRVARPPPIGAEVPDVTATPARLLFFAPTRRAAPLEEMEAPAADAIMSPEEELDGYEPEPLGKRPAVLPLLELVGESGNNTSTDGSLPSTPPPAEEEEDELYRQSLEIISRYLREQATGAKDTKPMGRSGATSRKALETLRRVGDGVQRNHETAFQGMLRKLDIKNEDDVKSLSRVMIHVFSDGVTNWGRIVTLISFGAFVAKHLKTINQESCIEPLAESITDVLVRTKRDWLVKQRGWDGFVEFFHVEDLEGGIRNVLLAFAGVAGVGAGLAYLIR
MEX-5 binding: C. elegans MEX-5 TCR-2 RNA binding activity. Q9XUB2. MEX-5/FITC-TCR2 RNA binding, fluorescence polarization; active compounds read low. activity score (negative = inhibition of binding), % at 10 µM. actives 0.38% (n = 300,000);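 active = inhibition past about -25% in most replicates, and total fluorescence under double the plate's negative control median, limit read from the data; inconclusive = replicates evenly split on the limit, or fluorescence at least double controls; inactive = too little inhibition in most replicates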;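 note: 0% = DMSO and -100% = 5 µM competing unlabeled TCR2 RNA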
GLD-1 RNA inh: GLD-1-TGE RNA interaction inhibition (C. elegans) | Q17339 | purified GLD-1 + fluorescein TGE RNA, fluorescence polarization | inhibition, % at 5.96 µM | actives 0.44% (n = 320,000) | AID 2280;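 active = percent inhibition above a per-plate cutoff, the plate mean of test compounds plus 3 SD, cut at about 30% in these data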;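 note: 0% = DMSO wells with GLD-1 and probe and 100% = wells lacking GLD-1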
An asterisk follows results filed as active; ? = inconclusive; / = no result given. In the library only some 1.4% were active in any assay of this set; here they are far more common.

SMILES	E coli Lon inh	BCLXL inh	EBV gp42 block	MCL1 BIM primary	MEX-5 binding	GLD-1 RNA inh
Cc1cc(C=C2C(=O)NC(=O)NC2=O)c(C)n1-c1cccnc1	-8.8	-2.9	-0.2	-3.2	-70.5*	-1.4
O=C1NC(=O)N(CC2CCCO2)C(=O)/C1=C/c1cccs1 (stereo not given)	0.9	8.8	-25.7	9.5	-1.9	-8.1
Cc1nonc1OCCNCCNc1ccc([N+](=O)[O-])c2cccnc12	0.9	4.7	-5.9	0.8	-27.0*	3.6
CCOC(=O)c1ccc(NC(=O)c2c(O)[nH]c(=O)[nH]c2=O)cc1	-7.4	-3.7	76.7*	3.0	-4.0	4.7
COc1ccc(/C=C2/C(=O)NC(=O)N(Cc3ccco3)C2=O)cc1	/	-5.1	36.2	0.9	-80.7*	-25.9
O=C1NC(=O)C2(Cc3ccccc3N3CCCC32)C(=O)N1 (stereo not given)	-1.6	36.6*	-6.8	35.5	-12.4	19.4
O=C1c2cccc(N3CCNCC3)c2C2CCCCN12 (stereo not given)	-0.8	/	/	/	/	/
O=C1NC(=O)C(C2CCOC2=O)N1 (stereo not given)	-4.9	/	/	/	/	/
Cc1ccc(N2C(=O)NC(=O)/C(=C\c3cccn3C(C)(C)C)C2=O)cc1	-13.9	-6.6	-4.6	-21.3	-3.8	-11.6
CCOc1ccc(N2C(=O)/C(=C/c3ccco3)C(=O)NC2=S)cc1	-20.9	-18.0	/	-25.0	1.4	-22.1
Cc1ccccc1-n1c(O)c(/C=N/Nc2nc3c(c(=O)n(C)c(=O)n3C)n2C)c(=O)[nH]c1=S	-13.6	-6.5	-29.1	-12.7	-13.8	-1.3
CCc1ccc(N2C(=O)NC(=O)/C(=C\c3cccn3CCOc3ccc(C(C)C)cc3)C2=O)cc1	-14.0	5.3	-3.2	-5.3	-36.1*	-1.5
Oc1ccc2c3c1O[C@H]1c4[nH]c5ccccc5c4C[C@@]4(O)[C@@H](C2)N(CC2CC2)CC[C@]314	-3.0	1.6	/	3.1	/	2.6
O=C(Cn1cc(C=C2C(=O)NC(=O)NC2=O)c2ccccc21)NCC1CCCO1 (stereo not given)	-17.0	-1.7	/	-8.1	-36.3*	-3.4
CC[C@@H](CO)NC(=O)[C@@H]1C=C2c3cccc4[nH]cc(c34)C[C@H]2N(C)C1	45.1	/	/	/	/	/
O=C1NC(=O)C(=Cc2ccc3c(c2)OCO3)C(=O)N1	/	-3.6	0.1	-4.2	-6.0	-3.9
COc1ccc(P2(=O)Nc3ccccc3N2)cc1	-37.0	61.7*	24.3	51.8*	-35.7*	14.7
CS(=O)(=O)NNP(=O)(NNS(C)(=O)=O)NC(=O)c1ccc(Br)cc1	9.5	-1.0	-8.9	-3.8	-1.4	4.1
CCCCCCn1c(O)c(C=Nc2ccccc2N2CCOCC2)c(=O)[nH]c1=S	-0.4	-0.2	-52.5	-2.4	-31.1*	-3.0
Cc1ccc2n1Cc1cnnn1-c1ccccc1-2	3.5	/	/	/	/	/
Cc1cccc(N2C(=O)NC(=O)/C(=C/c3ccc([N+](=O)[O-])o3)C2=O)c1	/	32.8*	-19.6	47.5*	/	-8.5
COC(=O)C1=C(c2c(C)noc2C)C[C@@H]2CC[C@H]1N2C(=O)NCCOc1ccc(OC)cc1	6.4	1.7	/	1.2	/	9.2
CS(=O)(=O)NNP(=O)(NNS(C)(=O)=O)NC(=O)c1ccccc1	-7.7	-0.8	-13.3	-1.4	3.9	-4.0
O=C(O)c1ccc2c(c1)C1C(Cl)C(Sc3ccccc3[N+](=O)[O-])CC1C(c1cccc([N+](=O)[O-])c1)N2 (stereo not given)	1.6	/	14.8	/	/	/
C=Cc1cc(OC)c2c(c1)c(=O)oc1c2cc(OC)c2c(O)ccc(C3OC(C)C(O)C(C)(O)C3O)c21 (stereo not given)	4.6	/	/	/	/	/
SMILES	E coli Lon inh	BCLXL inh	EBV gp42 block	MCL1 BIM primary	MEX-5 binding	GLD-1 RNA inh
CCOC(=O)c1c(/N=C/c2c(O)n(-c3ccc(F)cc3)c(=S)[nH]c2=O)sc2c1CCCC2	-6.0	-5.2	56.5*	-4.4	0.7	-1.1
COc1ccccc1-n1c(O)c(/C=C2\C=Nc3ccccc32)c(=O)[nH]c1=O	-69.5	-11.2	/	-26.1	-35.1*	-18.6
Oc1ccc2c3c1O[C@H]1c4[nH]c5ccccc5c4C[C@@]4(O)C(C2)N(CC2CC2)CC[C@]314	/	19.4	-8.4	65.8*	-6.8	0.5
O=C1NC(=O)C(=Cc2cn(CCOc3ccc4c(c3)OCO4)c3ccccc23)C(=O)N1	-17.4	28.8	16.6	25.2	-55.4*	-3.3
COc1ccc(CNCCc2c(C)[nH]c3ccc(OC(F)(F)F)cc23)c(OC)c1	-0.5	3.3	/	9.3	-2.6	-5.0
O=C1/C(=C/c2cc3c(cc2Cl)OCO3)N2CCC1CC2	/	3.7	-16.1	6.1	-0.6	54.5*
C=CCN1C(=O)/C(=C/c2cc(C)n(-c3cccnc3)c2C)C(=O)NC1=S	-19.3	5.7	-4.1	2.8	-10.7	1.4
COC(=O)C1C=C2c3cccc4[nH]cc(c34)CC2N(C)C1 (stereo not given)	/	/	113.7*	/	/	/
Oc1ccc(C[C@H]2NCCc3cc(O)c(O)cc32)cc1O	5.1	/	/	/	-80.6*	/
CCn1nc(-c2ccccc2)nc2c(=O)n(C)c(=O)nc1-2	82.7*	136.0*	97.9*	148.3*	?	128.3*
Cc1cccc(-n2c(O)c(/C=N/Nc3nc4c(c(=O)n(C)c(=O)n4C)n3C)c(=O)[nH]c2=S)c1	-15.1	7.3	-29.7	-3.7	-46.9*	-9.2
CCOC(=O)[C@]12Cc3cc4ccccc4cc3[C@H]1N(Cc1ccccc1)C(=O)c1cc(OC)ccc12	7.9	/	/	/	/	/
C=CCn1cc(C=C2C(=O)NC(=O)NC2=O)c2ccccc21	-49.6	29.8	/	0.1	-37.3*	-29.6
CCOC(=O)c1ccc(N=Cc2c(O)n(-c3ccc(OC)cc3)c(=S)[nH]c2=O)cc1	-16.2	5.3	-11.4	11.2	-0.3	4.7
COc1ccc(N/N=C/c2c(O)n(-c3cccc(C)c3)c(=O)[nH]c2=O)cc1	-19.9	40.1*	-13.8	36.4	10.4	-8.3
COCCCNC(=O)c1c(N)n(Cc2ccco2)c2nc3ccccc3nc12	-12.7	48.8*	8.1	53.9*	-4.0	47.1*
COC(=O)C1=C(c2ccc(OC(F)(F)F)cc2)C[C@@H]2CC[C@H]1N2C(=O)N1CCC(O)CC1	-4.2	2.5	/	2.4	/	8.5
O=c1[nH]c(=S)n(-c2ccccc2F)c(O)c1C=Nc1ccc(N2CCOCC2)cc1	-17.7	-29.5	30.7	-50.3	-5.8	-6.0
CN1C(=O)/C(=C/C=C/c2ccco2)C(=O)NC1=S	-94.2	16.2	-16.9	29.8	-79.5*	-8.4
CCOC(=O)c1c(/N=C/c2c(O)n(-c3ccccc3F)c(=S)[nH]c2=O)sc2c1CCCC2	-31.0	-8.9	129.9*	-15.0	-9.4	0.1
Cn1cccc1/C=C1\C(=O)NC(=O)N(Cc2ccco2)C1=O	-44.4	/	4.1	/	-6.8	/

High-throughput results as filed in PubChem BioAssay.
